The values below come from the supplement of paper PMC11417369.

Whole data set: some 25,000 sequences, median “ln(normalized median fluorescence intensity)” near 9.3, cut for the highest 2% near 10. This excerpt belongs to a sample that is enriched for the highest values.

This experiment concerns PF3D7_0420300 AP2 domain 1 (GST-tagged). Briefly: gcPBM binding intensity (ln(normalized median fluorescence intensity)); higher = stronger DNA binding. In short, it runs like this: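 Binding of GST-tagged P. falciparum DNA-binding domains, expressed in E. coli and used at about 25 μg on average, was carried out for 1 h in 1× PBS containing 1% milk, 0.2 mg/ml BSA, 0.5% salmon testes DNA and 0.03% Triton X-100. The target was an Agilent 4 × 180k array of primer-extended double-stranded 36-bp intergenic genomic probes plus negative controls, read with Alexa488 anti-GST antibody at 488 nm. Binding intensity is the highest Masliner-normalised natural-log median intensity across replicate spots of either probe orientation.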
For the sequence “AAAGAAAAATTAACATGTACAAAAATTACTTGTTCA [XGTACX_site6725]”, the “gcPBM binding intensity (ln)” value was 9.21.

Regarding “TAAAAATAGTATACAACACACGAGGGAAAATAAAGT [CACACA_site3837]”, the “gcPBM binding intensity (ln)” value amounted to 10.2. For “AAAAAAAAAAGACACACACACACATACACATACATA [CACACA_site7362]” the value was 10.2; for “TAAATATATATTATATGTACTTATATATATATATAT [XGTACX_site4448]”, 9.13. As for “CAAAATAATATATATACACACACACCGATATATATA [CACACA_site8082]”, the “gcPBM binding intensity (ln)” value was determined as 10.2. As to “TTTATTAATAAACACACACACACACCCAAAATAAAA [CACACA_site7966]”, the “gcPBM binding intensity (ln)” value came to 10.2. Then “GTTACACCAACAAACACACACACACCGACACCCAAA [CACACA_site5361]”, with 10.1; and “TTTATTTATTAATACACACACACACGCCCACAAAAT [CACACA_site6253]”, with 10.2; and “ATAAAATACAGATAAACACACATATAAACACCCATA [CACACA_site5381]”, with 9.92.

For the sequence “ATAAAACAAAAACACACACACATACACAAAAAAAAA [CACACA_site3848]”, the “gcPBM binding intensity (ln)” value worked out at 10.2. Then “TATGTGAATATAATCACACACAATACGGAAACCCAC [CACACA_site2725]”, with 9.77. For “AAAATATAATATAATGCACACATAAAACAAAAAAAA [CACACA_site8989]” the value was 9.74.

As for “AAATAATTCATATGTTGTACAGTAATTAAATTTTCT [XGTACX_site6343]”, the “gcPBM binding intensity (ln)” value came to 9.08. On to “CTTCAATTAAAATTCACACATATAAATTAAAATATT [CACACA_site6129]”, for which the “gcPBM binding intensity (ln)” value turned out to be 9.06. AAAAATGTAAAGTGCGTGCACAAAATATTTGGAAAA: the “gcPBM binding intensity (ln)” value was found to be 9.27. On to “AGTATACACGAACACACACACACATATATAAATATA [CACACA_site6913]”, for which the “gcPBM binding intensity (ln)” value amounted to 10.3. Then “AAGCATACATCAAGCACACACACACCCACACCCACA [CACACA_site372]”, with 10.1; and “TATACATATACATATACACACACACCCATAAATAAA [CACACA_site8372]”, with 9.99. As to “AAGAGAAATGGGCACACACACACATATTATAGATAT [CACACA_site6828]”, the “gcPBM binding intensity (ln)” value is 10.2. In the case of “ATTATATTAATTTATAGTACAATATTTATATATATG [XGTACX_site4668]”, the “gcPBM binding intensity (ln)” value amounted to 9.2. Then “CATAATAATAGAAACACACACACATAGACATATATA [CACACA_site1308]”, with 10.2; and “ATATTATAGATATACACACACACATGCATGCACATA [CACACA_site6203]”, with 10.1; and “AAAATACACGCATACACACACACACGCGCACATATA [CACACA_site6448]”, with 10.3.

For “AAAAAAAAAAAAAACACACACACACGCAGATATATA [CACACA_site6672]”, the “gcPBM binding intensity (ln)” value was 10.1. Turning to “TTAACAAATAAACACACACACACACCCAAAAAAAAA [CACACA_site8068]”, the “gcPBM binding intensity (ln)” value turned out to be 10.1. For “TATACCTATAAATACACACACATATATAAATAAATA [CACACA_site6730]”, the “gcPBM binding intensity (ln)” value amounted to 10. Turning to “TATATACATAAAATTTGTACATATATATATATATAT [XGTACX_site3214]”, the “gcPBM binding intensity (ln)” value stood at 9.28.
